FLuc inh-1: Photinus pyralis luciferase inhibition | Potency, µM (top dose mostly 115 µM), most hits filed as inhibitors | P08659 | purified P. pyralis luciferase, luminescence, biochemical | hit rate 2.5% among 76,000; also: % is scaled to controls: 0 for no effect and ±100 for the full control effect; nearly all actives have a fitted effect of over 65% in size
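Purified 10nM P. pyralis luciferase with 10uM D-luciferin and 10uM ATP in 50mM Tris acetate pH 7.5, 10mM Mg acetate, 0.01% Tween-20, 0.05% BSA. qHTS titration; luminescence read by CCD imager.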
HEK293 tox: cytotoxic compounds in HEK 293 cells; HEK 293 viability, ATP luminescence (CellTiter-Glo), 48-72 h; Potency, µM (doses to about 115 µM), without a hit: at the highest dose activity change, negative = cytotoxicity, actives largely listed as inhibitors; hit rate 6.6% among 94,000; AID 1345083; also: % is scaled to controls: 0 for no effect and ±100 for the full control effect; nearly all actives have a fitted effect of over 60% in size
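HEK 293 cells at 250 cells/well were exposed to compounds by pintool transfer for 48 or 72 hr at 37 degree Celsius, 5% CO2. Viability was read as ATP-coupled luminescence with CellTiter-Glo after 10 min at room temperature.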
3T3 cytotox: kills NIH 3T3 cells; NIH 3T3 viability, CellTiter-Glo ATP luminescence, 48-72 h; Potency, µM (series often up to 96.7 µM), without a hit: at the top dose activity change, negative = cytotoxicity, usual class: inhibitors; hit rate 4.3% among 94,000; AID 1345082; also: % is scaled to controls: 0 for no effect and ±100 for the full control effect; nearly all actives have a fitted effect of over 55% in size
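Cells were seeded at 400 per well, treated with pin-transferred compound, and kept 48 or 72 hr at 37 °C before CellTiter-Glo addition and luminescence imaging of cellular ATP.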
hNpr1 antagonist: human Npr1 receptor antagonism. Potency, µM (highest dose often 46.3 µM), for the others: at the top dose activity change, negative = inhibition, hits mostly inhibitors. P16066. HEK293 hNpr1 GloSensor cGMP, ANP-stimulated luminescence. hit rate 1.6% among 76,000; calls by dose curve; also: % is scaled to controls: 0 for no effect and ±100 for the full control effect; nearly all actives have a fitted effect of over 60% in size
Target sequence (P16066 whole entry, looked up): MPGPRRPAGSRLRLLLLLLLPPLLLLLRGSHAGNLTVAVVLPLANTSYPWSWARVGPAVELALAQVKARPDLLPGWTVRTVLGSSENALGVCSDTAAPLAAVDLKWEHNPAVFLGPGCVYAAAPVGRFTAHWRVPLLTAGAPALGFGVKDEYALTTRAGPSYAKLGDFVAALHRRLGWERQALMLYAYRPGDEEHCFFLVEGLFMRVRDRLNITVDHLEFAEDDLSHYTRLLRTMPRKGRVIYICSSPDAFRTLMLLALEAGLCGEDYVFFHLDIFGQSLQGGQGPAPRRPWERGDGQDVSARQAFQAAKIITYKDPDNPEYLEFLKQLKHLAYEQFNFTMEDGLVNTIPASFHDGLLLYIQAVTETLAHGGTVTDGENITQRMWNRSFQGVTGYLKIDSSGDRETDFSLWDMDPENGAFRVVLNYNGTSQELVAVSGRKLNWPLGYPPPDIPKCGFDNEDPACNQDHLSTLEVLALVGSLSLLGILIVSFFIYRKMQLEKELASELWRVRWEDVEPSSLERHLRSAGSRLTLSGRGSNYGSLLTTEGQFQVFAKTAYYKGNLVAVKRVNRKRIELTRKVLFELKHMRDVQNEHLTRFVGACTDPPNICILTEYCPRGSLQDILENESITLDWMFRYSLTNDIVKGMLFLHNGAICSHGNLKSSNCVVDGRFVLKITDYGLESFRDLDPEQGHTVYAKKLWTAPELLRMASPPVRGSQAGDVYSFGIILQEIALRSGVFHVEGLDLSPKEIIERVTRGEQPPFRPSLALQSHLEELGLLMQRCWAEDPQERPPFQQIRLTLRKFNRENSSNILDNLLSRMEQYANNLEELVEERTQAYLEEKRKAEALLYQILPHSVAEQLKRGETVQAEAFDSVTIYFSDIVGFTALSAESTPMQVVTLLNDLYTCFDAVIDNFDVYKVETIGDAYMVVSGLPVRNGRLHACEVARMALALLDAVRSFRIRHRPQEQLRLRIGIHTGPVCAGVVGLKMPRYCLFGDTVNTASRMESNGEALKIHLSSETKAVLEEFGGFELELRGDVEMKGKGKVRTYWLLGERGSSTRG
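Compound pre-incubated 30 min at room temperature on GloSensor-loaded HEK293 cells stably carrying hNpr1 and the pGS-40F cGMP biosensor. Stimulation uses hNppA at 0.1 nM final; luminescence is taken at baseline and 20 min post-agonist.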
GPT2 inh: inhibitors of human GPT2 alanine aminotransferase. Recombinant GPT2, coupled pyruvate oxidase/HRP Amplex Red fluorescence. Potency, µM (highest dose often 57.7 µM), without a hit: top-dose activity change, negative = inhibition, hits mostly inhibitors. hit rate 0.25% among 100,000. AID 1671188; also: % is scaled to controls: 0 for no effect and ±100 for the full control effect; nearly all actives have a fitted effect of over 60% in size
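Inhibition is scored from Amplex Red fluorescence generated when pyruvate oxidase and HRP act on pyruvate released by GPT2. Reactions contain 10ng/uL enzyme, 250uM a-KG and 2mM L-alanine and run 30 min at room temperature.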
FLuc SDR no ATP: stabilizes firefly luciferase without ATP. shares compounds with FLuc inh-1. Purified FLuc-C-HiBiT, Nano-Glo HiBiT luminescence, no ATP. Potency, µM (highest dose often 32.7 µM), for the others: at the top dose activation (signal gain), most hits filed as activators. hit rate 7.8% among 1,300; also: nearly all actives have a fitted effect of over 55% in size
FLuc SDR ATP: firefly luciferase binding stabilization, ATP added | shares compounds with FLuc inh-1 | purified FLuc-C-HiBiT + ATP, HiBiT complementation luminescence | Potency, µM (series often up to 32.7 µM), for inactives: top-dose activation (gain of signal), most hits filed as activators | hit rate 8.7% among 1,300;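 also: signal reports ligand binding via conformational change of the enzyme rather than luciferase catalysis; % of control where 0% means no effect; nearly all actives have a fitted effect of over 55% in size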
FLuc inh-2: inhibitors of firefly luciferase enzymatic activity | Potency, µM (series often up to 32.7 µM), for the others: top-dose activity change, negative = inhibition, usual class: inhibitors | hit rate 42% among 1,300 | shares compounds with FLuc inh-1 | purified FLuc-C-HiBiT enzyme, luciferin luminescence | AID 1963320; also: % is scaled to controls: 0 for no effect and ±100 for the full control effect; nearly all actives have a fitted effect of over 70% in size
Active calls of the source: *; i = inactive; ? = inconclusive; / = no result given; [ ] = another dose, or the depositor's remark. In the library only some 10% were active in any assay of this set; here they are far more common. Unless noted, calls follow the shape of the dose curve; as a rule, active = well fitted curve in the direction sought with a large enough effect; inconclusive = small, poorly fitted or top-dose-only effect, or another doubt; inactive = no such curve, though single readings can be large; an effect the other way counts as inactive or inconclusive. Potency is read from the fitted curve at half-maximal effect.

SMILES | FLuc inh-1 | HEK293 tox | 3T3 cytotox | hNpr1 antagonist | GPT2 inh | FLuc SDR no ATP | FLuc SDR ATP | FLuc inh-2
COc1ccc(NC(=O)Nc2cccc(-c3ccc(N4CCCCC4)nn3)c2)c(OC)c1 | 0.32µM* | ? | -18% | 7.9µM* | i | ? | ? | 0.99µM*
CCC(C)NC(=O)Cn1c(C)ccc(NC(=O)Nc2ccc(C)cc2)c1=O (stereo not drawn) | 2µM* | ? | ? | -23% | -12% | 3.1µM* | ? | 1.2µM*
COc1cccc(-c2csc(CN3CCCC(C)(NC(C)=O)C3)c2)c1 (stereo not drawn) | 5µM* | ? | ? | -6%[70.6 µM] | 0%[88.5 µM] | 17%[49.3 µM] | 16%[49.3 µM] | ?
Cc1ccc(-c2cc(N3CCC(CNC(=O)c4ccc5nc[nH]c5c4)CC3)n[nH]2)cc1 | 14µM* | ? | ? | -25% | ? | 20% | 15% | ?
COc1cccc(CC(=O)N2CCC3(CC2)CC(CC(=O)NCc2ccccc2)CCO3)c1 (stereo not drawn) | / | ? | -30% | / | i | / | / | /
c1cc2c(cc1-c1noc(-c3nc(-c4ccc5c(c4)OCO5)no3)n1)OCO2 | i | 13% | i | -9% | i | / | / | /
O=C([C@H]1CCCN1C(=O)c1ccc(C(F)(F)F)cc1)N1CCCC(c2nc3ccncc3[nH]2)C1 (stereo partly drawn) | / | -20% | -20% | / | i | / | / | /
COc1c(C)cccc1C(=O)Nc1ccc(-c2nc3ccccc3s2)c(Cl)c1 | / | / | / | / | / | 8% | 6% | -16%
CN(Cc1ccccc1)Cc1cn([C@H]2CO[C@H]3[C@@H]2OC[C@@H]3NCc2ccccc2)nn1 | i | ? | ? | -2%[70.6 µM] | i | / | / | /
COCCNc1oc(-c2ccc(OC)cc2)nc1C#N | / | / | / | / | / | 22% | 15% | ?
Clc1cccc(-n2ncc3c(N4CCCCC4)ncnc32)c1 | / | / | / | / | / | 6.2µM* | ? | 0.99µM*
CCC(=O)N1CCN(c2nc3c(s2)CC(C(=O)O)CC3)CC1 (stereo not drawn) | 13µM* | -4% | ? | 1% | i | 11% | ? | ?
Fc1ccc(-n2ncc3c(N4CCCCCC4)ncnc32)cc1 | / | / | / | / | / | ? | ? | 1.2µM*
CC(C)(C)n1cc(-c2cc(C(=O)N3C[C@H]4CC[C@H]3C4)c3ccccc3n2)cn1 | 2.8µM* | ? | ? | -10% | 0%[11.5 µM] | ? | ? | 7µM*
CCOc1cc2sc(N3CCC(C(=O)Nc4ccc(C(C)C)cc4)CC3)nc2cc1Br | / | / | / | / | / | 16% | ? | 7µM*
CC(C)(C)CN1CCNc2cc(Nc3cccnc3)ncc2C1 | 1.6µM* | -39%[172 µM] | ? | -1%[70.6 µM] | i | ? | ? | 6.4µM*
OC[C@@H]1CN(C2CCCCC2)C[C@H]1c1nc(-c2ccncc2)no1 | ? | -27% | -18% | 5% | 1% | / | / | /
CC1CCN(c2ncnc3c2cnn3-c2ccc(F)cc2)CC1 | / | / | / | / | / | 19% | 19% | 11µM*
Cc1cc(NC(=O)CN2C(=O)NC3(CCCCC3)C2=O)ccc1Br | i | ? | ? | 0% | i | / | / | /
CCCCn1c(=O)c(C(=O)N2CCN(C(=O)NC3CCCC3)CC2)nc2cccnc21 | / | 5% | -17% | / | 0% | / | / | /
CNC(=O)c1cc(-c2ccc(F)cc2OC)cc2c1OCCN2Cc1cccnc1 | i | ? | ? | -6%[70.6 µM] | -5%[88.5 µM] | / | / | /
Cc1cc(C)c(CNC(=O)c2cc(-c3ccccc3O)cc3c2OCCN3C(C)C)c(=O)[nH]1 | i | ? | ? | -12% | ? | / | / | /
Cc1ccc(-n2ncc3c(N4CCCCC4)ncnc32)cc1 | / | / | / | / | / | 1.8µM* | 1.1µM* | 0.2µM*
Cc1ccc(-c2cc3c(=O)n(CCNC(=O)c4nccc5ccccc45)ccn3n2)c(C)c1 | 3.5µM* | 45µM* | ? | -12% | -1% | 23% | 16% | 8.8µM*
COc1cccc(-c2nc3cc(NC(=O)c4ccc(C)c([N+](=O)[O-])c4)ccc3s2)c1 | / | / | / | / | / | 9% | 9% | -15%
SMILES | FLuc inh-1 | HEK293 tox | 3T3 cytotox | hNpr1 antagonist | GPT2 inh | FLuc SDR no ATP | FLuc SDR ATP | FLuc inh-2
O=c1ccc(N2CCC(NS(=O)(=O)c3ccc(Cl)s3)CC2)nn1CC1CC1 | i | ? | ? | ? | i | / | / | /
CN1CC(=O)N(C2CCCC2)Cc2c1ncnc2N1CCOCC1 | i | 3%[172 µM] | -5%[138 µM] | 0%[70.6 µM] | 0%[88.5 µM] | 12%[49.3 µM] | 8%[49.3 µM] | 2%[49.3 µM]
O=C(C[C@@H]1CCNC[C@@H]1Cc1cc(-c2ccc(F)cc2)on1)NCc1ccco1 | i | ? | ? | -13%[70.6 µM] | 0%[88.5 µM] | / | / | /
O=C(NCc1ccc(F)cc1)C1CCc2nnc(CN[S+](=O)([O-])c3ccccc3Cl)n21 (stereo not drawn) | / | i | i | / | -5% | / | / | /
COc1ccc(NC(=O)c2cccc3c2CCN3C(=O)Nc2ccc(F)cc2)c(C)c1 | 2.2µM* | -27% | -13% | 11µM* | i | 13% | 0.7µM* | 0.56µM*
COc1ccc2cc(-c3nc4ccc(C(=O)O)cc4[nH]3)c(=O)oc2c1 | / | / | / | / | / | 0.79µM* | 0.02µM* | 0.016µM*
COc1cccc2cc(-c3nnc(-c4ccc(Cl)cc4)o3)c(=O)oc12 | / | / | / | / | / | 17% | ? | ?
O=C(NC1CCCCCC1)C1CCN(C(=O)c2ncn3c2COC(c2ccccc2)C3)CC1 (stereo not drawn) | 13µM* | 11% | i | -2% | i | 13% | ? | 7.9µM*
COc1cccc(CNC(=O)c2cc(-c3cc(Cl)cc(Cl)c3)nc3c2cnn3C)c1 | / | ? | ? | / | -4%[88.5 µM] | / | / | /
CCOc1ccc(-c2cc3c(=O)n(CCNC(=O)c4ccncc4)ccn3n2)cc1 | 6.3µM* | ? | -6% | -17% | -1% | ? | ? | 3.5µM*
Cn1cc(CN2Cc3ccc(C(=O)Nc4ccc(F)cc4)cc3OCC2=O)cn1 | i | ? | -25%[138 µM] | -5%[70.6 µM] | -6%[88.5 µM] | / | / | /
C#CCNC(=O)c1ccc2oc(-c3cccnc3OC)nc2c1 | / | -20% | -20% | / | -1% | / | / | /

Screens (PubChem)
